# From PubChem BioAssay
# FBPA Giardia inh – Giardia lamblia aldolase inhibition. purified Giardia FBPA. actives 0.71% (n = 290,000). Potency, µM (series often up to 59.6 µM), without a hit: at the top dose activity, negative = inhibition, most hits filed as inhibitors. AID 2451. A8B2U2; further: on the % scale 0 is the no-effect control and ±100 the full control effect; nearly all actives have a fitted effect of over 55% in size
# Target sequence (A8B2U2 whole entry, looked up): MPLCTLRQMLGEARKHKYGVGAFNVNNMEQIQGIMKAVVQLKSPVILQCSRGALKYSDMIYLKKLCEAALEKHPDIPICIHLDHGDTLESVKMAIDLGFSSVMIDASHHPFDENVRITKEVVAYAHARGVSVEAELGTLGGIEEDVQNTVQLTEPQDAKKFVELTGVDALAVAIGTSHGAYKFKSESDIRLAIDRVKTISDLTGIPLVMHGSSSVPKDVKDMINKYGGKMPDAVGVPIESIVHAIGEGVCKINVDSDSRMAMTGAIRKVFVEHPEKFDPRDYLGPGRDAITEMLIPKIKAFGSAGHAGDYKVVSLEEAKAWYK
#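 40 nM FBPA preincubated 10 min at RT with compound (up to 57.5 uM final), then substrate plus GAPDH/TPI/NAD/arsenate coupling and diaphorase/resazurin added. Fluorescence read after 20 min at RT, 525/598 nm.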
# SARS PLpro yeast – blocks SARS-CoV papain-like protease in a yeast assay; AID 485353; actives 0.19% (n = 330,000); Potency, µM (highest dose often 32.9 µM), for inactives: at the top dose activity, positive = growth rescue, hits mostly activators; S. cerevisiae expressing SARS-CoV PLpro, growth rescue; calls by dose curve; further: 0% is about no effect; nearly all actives have a fitted effect of over 55% in size
# AmpC detergent – inhibitors of E. coli AmpC beta-lactamase with detergent; Potency, µM (titrated, usually from 114 µM), without a hit: top-dose activity change, negative = inhibition, hits mostly inhibitors; actives 0.041% (n = 370,000); P00811; AmpC hydrolysis of nitrocefin, absorbance 480 nm, 0.01% Triton;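 further: 0% = no-compound wells and -100% = no-enzyme wells; nearly all actives have a fitted effect of over 25% in size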
#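 AmpC (5.3 nM in the dispensed reagent) in 20 mM phosphate pH 7.0 with 0.01% (detergent screen) or 0.0001% Triton X-100 was preincubated with compounds for 15 min at room temperature. Nitrocefin was then added from an 800 uM solution, and hydrolysis was followed at 480 nm.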
# NS1 inh – inhibitors of influenza NS1 protein function. AID 2326. Potency, µM (top dose mostly 46.1 µM), inactives show at the highest dose activity, positive = more growth. actives 0.4% (n = 270,000); calls by dose curve; further: actives are rising curves; nearly all actives have a fitted effect of over 50% in size
#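 Growth recovery, yeast-based: influenza A NS1 expressed in S. cerevisiae causes slow growth, and suppressors are detected by OD600. The parent strain without NS1 is used as positive control.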
# AmpC inh no detg – AmpC beta-lactamase inhibition without detergent | AmpC nitrocefin hydrolysis, absorbance 480 nm, 0.0001% Triton | Potency, µM (doses to about 57.1 µM), inactives show at the top dose activity change, negative = inhibition, most hits filed as inhibitors | actives 0.52% (n = 330,000) | P00811;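 further: plate controls were no compound for no effect and no enzyme for full effect; nearly all actives have a fitted effect of over 20% in size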
#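 AmpC (5.3 nM in the dispensed reagent) in 20 mM phosphate pH 7.0 with 0.01% (detergent screen) or 0.0001% Triton X-100 was preincubated with compounds for 15 min at room temperature. Nitrocefin was then added from an 800 uM solution, and hydrolysis was followed at 480 nm.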
# An asterisk follows results filed as active; ? = inconclusive; / = no result shown; ! = not active in a repeat. Rows were chosen to be rich in hits. Some 1.4% of all compounds tested hit in one or more screens of this group. Unless noted, the call rests on the fitted dose curve; in most records, active means well fitted curve in the direction sought with a large enough effect; inconclusive means small, poorly fitted or top-dose-only effect, or another doubt; inactive means no such curve, though single readings can be large; an effect the other way counts as inactive or inconclusive. Potency means the concentration at half of the fitted maximal effect.
SMILES,FBPA Giardia inh,SARS PLpro yeast,AmpC detergent,NS1 inh,AmpC inh no detg
NC(=O)CC1(CC(=O)O)CCCCC1,13%,-10%,71µM*,6%,-31%
O=C(c1cc2ccccc2oc1=O)N1CCN(c2ccc(N3CCOCC3)nn2)CC1,7%,-2%,?,-5%,0.14µM*
Cc1cccc(C)c1OC(=O)C(c1ccccc1)c1ccccc1,6%,3%,3%,-13%,-24%
CCOC(=O)c1noc2ncnc(Nc3ccc(F)cc3F)c12,/,/,1%,/,/
CC1(C)CCC(C)(C)NC(=S)N1,-26%,28%,0%,-5%,-10%
Cc1[nH]c2ccccc2c1C(=O)C(=O)NCCCn1ccnc1,2%,1%,-3%,/,-12%
Cc1ccc(C(=O)NC(=S)N2CCN(C)CC2)cc1,-22%,4%,-13%,0%,-19%
CCOC(=O)c1sc(NC(=O)Cn2nnc3sc4c(c3c2=O)CCC(C(C)(C)C)C4)nc1C (stereo not given),-13%,10%,-10%,14%,3.5µM*
O=c1cccccc1NCc1ccccc1,8.9µM*,15%,0%,?,-18%
O=C(O)C1Nc2c(O)cc(Cl)c([N+](=O)[O-])c2C2C=CCC12 (stereo not given),?,?,40µM*,/,7.1µM*
O=C(CCN1C(=O)/C(=C/c2cccs2)SC1=S)Nc1ccc(C(=O)O)c(O)c1,/,?,-4%,22%,1.3µM*
C[C@H]1C2Cc3ccc(O)cc3[C@]1(C)CCN2CC1CC1,-1%,/,/,-3%,/
COc1ccc(C)cc1-n1c(C)cc(C=O)c1C,-15%,0%,6%,4%,-13%
O=C(CN(C(=O)CNS(=O)(=O)c1ccc(F)cc1)c1ccc(F)cc1)NCc1ccco1,/,1%,5%,5%,6%
NS(=O)(=O)c1cccc(NC(=O)Nc2ccc(Cl)cc2)c1,-6%,-2%,-5%,-32%,14µM*
CCN1CCOC(=O)C1CC(=O)Nc1ccccc1C(F)(F)F (stereo not given),/,/,0%,/,/
Cc1ccc(NC(=O)c2cc(-c3ccc(C)c(C)c3O)n[nH]2)cc1C,20%,-5%,-17%,5%,-23%
COc1cc(OC)c(C2CC(=O)N3CN(c4ccccc4C)CSC3=C2C#N)cc1OC (stereo not given),4.5µM*,4%,-7%,4µM*,1%
C/C(CC(=O)N1CCCC1)=N\NC(=O)c1cc2ccccc2cc1O,13µM*,9%,7%,?,?
COC(=O)C1=C(C)NC(C)=C(C(=O)OC)C1c1ccccc1[N+](=O)[O-],7.9µM*!,2µM*,?,-27%,8%
COc1ccc(-c2nnnn2CCc2ccccc2)cc1,2%,3%,3%,-19%,0.2µM*
C/C(CC(=O)Nc1ccc(Cl)c(C(F)(F)F)c1)=N\NC(=O)c1cc2ccccc2cc1O,-11%,1%,-6%,3%,10µM*
CC(C)CC1C(C#N)=C(N)OC2=C1C(=O)CC(c1ccccc1)C2 (stereo not given),-8%,2%,?,/,28µM*
CCOC(=O)CSc1nc2nc(C)cc(C)n2n1,6%,1%,?,9%,10µM*
O=C(CCN=C1NS(=O)(=O)c2ccccc21)OCC(=O)c1ccccc1Cl,/,-1%,4%,/,40µM*
SMILES,FBPA Giardia inh,SARS PLpro yeast,AmpC detergent,NS1 inh,AmpC inh no detg
NS(=O)(=O)c1cccc(NC(=O)COC(=O)c2ccccc2C(=O)c2ccccc2)c1,/,-17%,-1%,/,-47%
COc1ccc(OC)c(S(=O)(=O)Nc2cc3c(C(C)=O)c(C)oc3c3ccccc23)c1,/,/,6%,/,/
COc1cc(/C=C/C(=O)OCC(=O)NC(=O)NCc2ccco2)ccc1OC(F)F,/,-13%,/,/,20µM*
COc1nc(NCCC2=CCCCC2)nc(OC)n1,3%,-9%,?,-33%,2%
O=C(Cc1ccc(S(=O)(=O)N2CCCC2)s1)Nc1nc2c(s1)CCCC2,-15%,-6%,?,-9%,14µM*
COC(=O)C1CCN(c2c([N+](=O)[O-])cc(C(F)(F)F)cc2[N+](=O)[O-])CC1,2%,-12%,3%,-4%,0.25µM*
C/C(=N\NC(=O)c1cccnc1)c1ccc(C)c([N+](=O)[O-])c1,0%,1%,4%,/,0%
Cc1cc(O)c2c(c1O)C(=O)[C@]13C(=C2O)C(=O)[C@@H]2[C@@H](O)[C@H]1[C@@H]1[C@H](O)[C@H]3C(=O)C3=C(O)c4c(O)cc(C)c(O)c4C(=O)[C@]312,/,11%,/,/,28µM*
Cc1ccccc1C(=O)N1CCN(S(=O)(=O)c2ccccc2)CC1,?,-3%,?,8%,3%
Cc1ccc(NC(=O)CSc2nc(O)cc(=O)n2-c2ccc(C)cc2)cc1,/,0%,11%,18%,13µM*
Cc1c([N+](=O)[O-])c([N+](=O)[O-])nn1CC(=O)N1CCCCC1,-2%,8%,-3%,-19%,-1%
CC(=O)NC(c1ccc2ccccc2c1)c1ccc2cccnc2c1O (stereo not given),?,-22%,?,-72%,-5%
CCOc1cc(C2CC(=O)N3CN(C4CCCCC4)CSC3=C2C#N)ccc1O (stereo not given),0.79µM*,-8%,?,-82%,?
CCOc1ccc(N2CC(NS(=O)(=O)c3cccs3)CC2=O)cc1 (stereo not given),/,3%,?,/,-15%
CCCOc1ccc(C2NC(=S)NC(C)=C2C(=O)c2ccccc2)cc1OC (stereo not given),2%,0%,-10%,10%,?
O=C(CCc1nc2sc3c(c2c(=O)[nH]1)CCCC3)NCCc1ccccc1,/,4%,3%,/,-9%
Oc1ccc(N=Cc2ccc(-c3cccs3)s2)cc1,3.5µM*,2%,-15%,-86%,-36%
Cc1cc(C(C)C)n2c(nc3ccccc32)c1C#N,1%,-1%,7%,1%,-13%
Cc1sc2nc(COC(=O)c3ccc(Cl)c(N)c3)[nH]c(=O)c2c1C,-15%,1%,-4%,5%,-39%
C=CCOc1ccccc1/C=N/NC(=O)c1ccc(Cl)cc1Cl,-9%,-20%,1%,-8%,25µM*
COc1cccc2cc(S(=O)(=O)c3ccccc3)c(=Nc3ccc4c(c3)OCCO4)oc12,5%,-4%,-6%,5%,3.5µM*
CC1CCc2cc(F)ccc2N1S(=O)(=O)c1ccc(F)cc1 (stereo not given),-3%,8.9µM*,?,-18%,-17%
Cc1cc(-c2ccccc2)[nH]c(=O)c1S(=O)(=O)c1ccc(Cl)cc1,4%,15%,-4%,19%,-44%
Cc1ccc(C)c(/C=N/n2cc(-c3ccccc3)[nH]c2=S)c1,2%,0%,-13%,/,16µM*
CCOc1ccc(N(CC(=O)NC(C)CC)S(C)(=O)=O)cc1 (stereo not given),1%,5%,-17%,-2%,-7%
